Test results taken from ChEMBL document CHEMBL1961873, “Compounds: GSK PKIS; Assays: Nanosyn kinase panel” (2012).

Legend:
[1] = molecular target: T1, Inhibitor of nuclear factor kappa-B kinase subunit epsilon (Homo sapiens) (UniProt Q14164); details: at 1 µM;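 note: reported values are averaged percent inhibition figures against human IKKε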
T1 sequence (whole entry): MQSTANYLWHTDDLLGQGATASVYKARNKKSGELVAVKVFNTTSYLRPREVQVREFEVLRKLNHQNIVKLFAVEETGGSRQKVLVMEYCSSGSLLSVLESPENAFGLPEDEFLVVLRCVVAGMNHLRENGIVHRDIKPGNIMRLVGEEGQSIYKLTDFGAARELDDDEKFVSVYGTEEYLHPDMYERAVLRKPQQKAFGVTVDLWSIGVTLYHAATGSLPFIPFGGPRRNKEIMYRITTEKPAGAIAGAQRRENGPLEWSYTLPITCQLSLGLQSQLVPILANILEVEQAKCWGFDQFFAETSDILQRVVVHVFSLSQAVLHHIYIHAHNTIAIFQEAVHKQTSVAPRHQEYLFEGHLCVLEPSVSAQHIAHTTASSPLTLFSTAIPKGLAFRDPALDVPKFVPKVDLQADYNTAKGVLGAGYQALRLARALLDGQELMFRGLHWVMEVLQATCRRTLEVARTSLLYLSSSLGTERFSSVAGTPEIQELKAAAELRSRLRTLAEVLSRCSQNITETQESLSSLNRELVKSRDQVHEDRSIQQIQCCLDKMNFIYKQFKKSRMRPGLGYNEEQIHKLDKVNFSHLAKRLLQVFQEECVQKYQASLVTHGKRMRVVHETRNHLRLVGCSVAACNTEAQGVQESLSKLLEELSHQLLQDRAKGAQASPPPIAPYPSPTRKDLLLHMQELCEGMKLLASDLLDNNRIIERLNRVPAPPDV

[2] = molecular target: T2, Serine/threonine-protein kinase Nek1 (Homo sapiens) (UniProt Q96PY6); details: at 0.1 µM
T2 sequence (whole entry): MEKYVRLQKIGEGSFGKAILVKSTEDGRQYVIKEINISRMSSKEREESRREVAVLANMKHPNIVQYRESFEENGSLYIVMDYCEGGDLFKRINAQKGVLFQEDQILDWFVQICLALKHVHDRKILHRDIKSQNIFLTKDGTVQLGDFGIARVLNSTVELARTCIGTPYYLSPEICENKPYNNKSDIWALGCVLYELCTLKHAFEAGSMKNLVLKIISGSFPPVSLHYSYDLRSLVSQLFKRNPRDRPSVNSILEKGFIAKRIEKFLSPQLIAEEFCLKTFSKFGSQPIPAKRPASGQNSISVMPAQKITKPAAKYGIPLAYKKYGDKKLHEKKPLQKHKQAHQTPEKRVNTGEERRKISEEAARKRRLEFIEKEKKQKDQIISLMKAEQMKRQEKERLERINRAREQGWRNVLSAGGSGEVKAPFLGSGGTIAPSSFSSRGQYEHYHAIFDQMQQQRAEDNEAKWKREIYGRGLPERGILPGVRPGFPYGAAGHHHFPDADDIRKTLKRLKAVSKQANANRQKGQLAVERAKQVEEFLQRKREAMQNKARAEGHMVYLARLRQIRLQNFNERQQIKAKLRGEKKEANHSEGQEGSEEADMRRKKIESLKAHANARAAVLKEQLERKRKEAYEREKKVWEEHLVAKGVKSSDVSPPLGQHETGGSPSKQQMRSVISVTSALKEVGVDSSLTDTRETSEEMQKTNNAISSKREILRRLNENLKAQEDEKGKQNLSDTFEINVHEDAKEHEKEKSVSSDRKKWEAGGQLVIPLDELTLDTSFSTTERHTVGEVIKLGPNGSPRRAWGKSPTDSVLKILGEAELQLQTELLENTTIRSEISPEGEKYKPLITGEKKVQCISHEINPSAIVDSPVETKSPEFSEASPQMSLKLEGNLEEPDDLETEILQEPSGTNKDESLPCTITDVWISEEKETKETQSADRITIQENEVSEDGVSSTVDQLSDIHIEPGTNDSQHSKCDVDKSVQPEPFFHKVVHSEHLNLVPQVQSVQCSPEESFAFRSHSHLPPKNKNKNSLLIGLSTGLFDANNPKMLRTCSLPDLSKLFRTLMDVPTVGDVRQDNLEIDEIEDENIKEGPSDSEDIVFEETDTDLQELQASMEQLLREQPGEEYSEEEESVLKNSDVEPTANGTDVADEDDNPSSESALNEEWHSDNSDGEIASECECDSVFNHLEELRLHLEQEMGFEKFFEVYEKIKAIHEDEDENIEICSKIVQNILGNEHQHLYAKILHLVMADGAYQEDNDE

[3] = molecular target: T2, Serine/threonine-protein kinase Nek1 (Homo sapiens); details: at 1 µM
[4] = molecular target: T3, Serine/threonine-protein kinase Nek2 (Homo sapiens) (UniProt P51955); details: at 0.1 µM
T3 sequence (whole entry): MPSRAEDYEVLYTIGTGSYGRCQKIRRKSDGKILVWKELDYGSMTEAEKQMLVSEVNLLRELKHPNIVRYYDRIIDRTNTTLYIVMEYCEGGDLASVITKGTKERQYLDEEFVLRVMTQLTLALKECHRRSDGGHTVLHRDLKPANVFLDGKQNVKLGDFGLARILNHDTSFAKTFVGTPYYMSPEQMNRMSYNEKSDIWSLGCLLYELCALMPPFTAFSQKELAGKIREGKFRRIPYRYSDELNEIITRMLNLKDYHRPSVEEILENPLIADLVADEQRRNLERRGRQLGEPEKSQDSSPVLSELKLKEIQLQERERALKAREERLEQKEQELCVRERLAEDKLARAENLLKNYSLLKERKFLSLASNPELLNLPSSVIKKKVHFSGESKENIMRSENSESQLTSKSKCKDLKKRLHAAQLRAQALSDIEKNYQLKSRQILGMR

[5] = molecular target: T3, Serine/threonine-protein kinase Nek2 (Homo sapiens); details: at 1 µM
[6] = molecular target: Serine/threonine-protein kinase Nek6 (Homo sapiens) (UniProt Q9HC98); details: at 0.1 µM
Serine/threonine-protein kinase Nek6 (Homo sapiens), sequence (Q9HC98 whole entry): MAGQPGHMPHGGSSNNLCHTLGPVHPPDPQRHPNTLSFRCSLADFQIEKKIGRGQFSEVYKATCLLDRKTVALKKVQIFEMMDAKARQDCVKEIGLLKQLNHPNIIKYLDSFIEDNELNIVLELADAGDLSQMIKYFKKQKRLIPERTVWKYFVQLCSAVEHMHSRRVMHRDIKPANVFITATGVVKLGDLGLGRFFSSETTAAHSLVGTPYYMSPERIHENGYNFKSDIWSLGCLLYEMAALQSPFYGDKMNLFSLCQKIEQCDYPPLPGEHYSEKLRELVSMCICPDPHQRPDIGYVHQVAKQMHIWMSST

[7] = molecular target: Serine/threonine-protein kinase Nek6 (Homo sapiens) (UniProt Q9HC98); details: at 1 µM
[8] = molecular target: Serine/threonine-protein kinase Nek7 (Homo sapiens) (UniProt Q8TDX7); details: at 0.1 µM
Serine/threonine-protein kinase Nek7 (Homo sapiens), sequence (Q8TDX7 whole entry, looked up): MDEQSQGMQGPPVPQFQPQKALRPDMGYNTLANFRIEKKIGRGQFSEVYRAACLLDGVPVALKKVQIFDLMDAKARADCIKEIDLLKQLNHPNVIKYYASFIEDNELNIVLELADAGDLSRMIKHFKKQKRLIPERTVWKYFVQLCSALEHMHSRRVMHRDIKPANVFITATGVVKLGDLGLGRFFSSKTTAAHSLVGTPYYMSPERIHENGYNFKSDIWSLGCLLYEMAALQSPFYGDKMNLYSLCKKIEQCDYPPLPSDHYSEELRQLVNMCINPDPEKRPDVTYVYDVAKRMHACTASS

[9] = molecular target: Serine/threonine-protein kinase Nek7 (Homo sapiens) (UniProt Q8TDX7); details: at 1 µM
[10] = molecular target: T4, Serine/threonine-protein kinase Nek9 (Homo sapiens) (UniProt Q8TD19); details: at 0.1 µM
T4 sequence (whole entry): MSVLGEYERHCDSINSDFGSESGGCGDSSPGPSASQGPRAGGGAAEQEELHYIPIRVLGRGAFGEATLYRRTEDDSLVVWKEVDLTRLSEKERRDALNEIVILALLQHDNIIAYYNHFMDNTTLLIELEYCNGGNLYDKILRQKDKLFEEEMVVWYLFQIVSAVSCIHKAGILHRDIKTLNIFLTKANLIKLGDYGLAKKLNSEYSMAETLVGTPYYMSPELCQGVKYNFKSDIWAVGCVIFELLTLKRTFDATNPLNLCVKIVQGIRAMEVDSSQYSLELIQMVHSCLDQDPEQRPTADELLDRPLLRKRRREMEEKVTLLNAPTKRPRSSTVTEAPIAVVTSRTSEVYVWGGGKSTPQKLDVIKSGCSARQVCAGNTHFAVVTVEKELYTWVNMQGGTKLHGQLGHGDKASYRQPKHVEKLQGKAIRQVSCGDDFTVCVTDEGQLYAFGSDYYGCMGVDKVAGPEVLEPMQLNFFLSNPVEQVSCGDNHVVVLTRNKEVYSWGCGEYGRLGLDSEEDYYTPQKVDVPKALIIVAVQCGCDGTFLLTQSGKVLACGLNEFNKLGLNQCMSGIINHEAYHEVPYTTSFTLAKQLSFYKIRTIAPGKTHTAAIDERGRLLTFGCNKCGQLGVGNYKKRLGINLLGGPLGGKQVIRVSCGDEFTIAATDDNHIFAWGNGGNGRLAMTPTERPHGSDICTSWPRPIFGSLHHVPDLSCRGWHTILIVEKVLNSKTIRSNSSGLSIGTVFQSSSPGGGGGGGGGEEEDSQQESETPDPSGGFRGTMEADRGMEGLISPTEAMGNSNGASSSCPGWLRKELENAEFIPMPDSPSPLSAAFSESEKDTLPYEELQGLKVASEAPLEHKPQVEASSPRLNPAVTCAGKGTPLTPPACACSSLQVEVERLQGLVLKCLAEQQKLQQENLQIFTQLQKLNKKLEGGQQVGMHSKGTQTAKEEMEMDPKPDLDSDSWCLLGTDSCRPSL

[11] = molecular target: T4, Serine/threonine-protein kinase Nek9 (Homo sapiens); details: at 1 µM
[12] = molecular target: Serine/threonine-protein kinase PLK1 (Homo sapiens) (UniProt P53350); details: at 0.1 µM
Serine/threonine-protein kinase PLK1 (Homo sapiens), sequence (P53350 whole entry): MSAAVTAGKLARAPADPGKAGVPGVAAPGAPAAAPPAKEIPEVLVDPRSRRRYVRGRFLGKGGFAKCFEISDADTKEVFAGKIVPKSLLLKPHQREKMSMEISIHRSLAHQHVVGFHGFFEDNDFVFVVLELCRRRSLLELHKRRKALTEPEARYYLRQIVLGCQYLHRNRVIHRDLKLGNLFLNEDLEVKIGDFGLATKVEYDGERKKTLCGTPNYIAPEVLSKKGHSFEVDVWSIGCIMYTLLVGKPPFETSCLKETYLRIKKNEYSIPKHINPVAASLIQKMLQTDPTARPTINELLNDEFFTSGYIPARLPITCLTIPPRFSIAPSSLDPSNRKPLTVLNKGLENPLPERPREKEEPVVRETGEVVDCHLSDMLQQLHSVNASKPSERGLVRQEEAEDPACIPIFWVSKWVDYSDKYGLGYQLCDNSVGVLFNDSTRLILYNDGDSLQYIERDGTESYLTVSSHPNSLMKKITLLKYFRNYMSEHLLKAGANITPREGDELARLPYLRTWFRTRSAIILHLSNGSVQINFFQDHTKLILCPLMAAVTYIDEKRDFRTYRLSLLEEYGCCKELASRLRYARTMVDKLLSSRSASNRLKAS

[13] = molecular target: Serine/threonine-protein kinase PLK1 (Homo sapiens) (UniProt P53350); details: at 1 µM
[14] = molecular target: T5, Dual specificity protein kinase TTK (Homo sapiens) (UniProt P33981); details: at 0.1 µM
T5 sequence (whole entry): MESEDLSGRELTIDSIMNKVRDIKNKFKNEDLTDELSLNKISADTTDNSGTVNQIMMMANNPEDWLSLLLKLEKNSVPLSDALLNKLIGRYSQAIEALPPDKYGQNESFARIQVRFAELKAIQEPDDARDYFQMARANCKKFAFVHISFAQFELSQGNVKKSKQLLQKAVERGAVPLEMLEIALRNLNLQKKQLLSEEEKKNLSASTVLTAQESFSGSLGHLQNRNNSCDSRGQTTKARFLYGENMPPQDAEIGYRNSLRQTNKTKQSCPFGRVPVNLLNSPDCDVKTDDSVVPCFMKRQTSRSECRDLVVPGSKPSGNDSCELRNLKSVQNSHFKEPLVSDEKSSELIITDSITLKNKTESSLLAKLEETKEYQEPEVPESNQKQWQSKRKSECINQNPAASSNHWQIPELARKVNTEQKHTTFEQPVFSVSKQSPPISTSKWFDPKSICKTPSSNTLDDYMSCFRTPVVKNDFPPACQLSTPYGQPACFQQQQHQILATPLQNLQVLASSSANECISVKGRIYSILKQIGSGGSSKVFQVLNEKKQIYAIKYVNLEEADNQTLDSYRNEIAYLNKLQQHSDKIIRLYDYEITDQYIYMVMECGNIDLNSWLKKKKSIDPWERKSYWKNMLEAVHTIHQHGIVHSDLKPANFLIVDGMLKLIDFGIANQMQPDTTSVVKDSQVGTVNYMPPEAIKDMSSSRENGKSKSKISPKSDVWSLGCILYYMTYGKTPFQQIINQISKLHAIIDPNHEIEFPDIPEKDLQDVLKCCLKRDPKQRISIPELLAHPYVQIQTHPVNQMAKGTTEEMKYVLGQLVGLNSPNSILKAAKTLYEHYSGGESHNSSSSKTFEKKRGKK

[15] = system: T6, Receptor-type tyrosine-protein kinase FLT3 (Homo sapiens), P36888 [D835Y]; details: at 1 µM
T6 sequence (whole entry): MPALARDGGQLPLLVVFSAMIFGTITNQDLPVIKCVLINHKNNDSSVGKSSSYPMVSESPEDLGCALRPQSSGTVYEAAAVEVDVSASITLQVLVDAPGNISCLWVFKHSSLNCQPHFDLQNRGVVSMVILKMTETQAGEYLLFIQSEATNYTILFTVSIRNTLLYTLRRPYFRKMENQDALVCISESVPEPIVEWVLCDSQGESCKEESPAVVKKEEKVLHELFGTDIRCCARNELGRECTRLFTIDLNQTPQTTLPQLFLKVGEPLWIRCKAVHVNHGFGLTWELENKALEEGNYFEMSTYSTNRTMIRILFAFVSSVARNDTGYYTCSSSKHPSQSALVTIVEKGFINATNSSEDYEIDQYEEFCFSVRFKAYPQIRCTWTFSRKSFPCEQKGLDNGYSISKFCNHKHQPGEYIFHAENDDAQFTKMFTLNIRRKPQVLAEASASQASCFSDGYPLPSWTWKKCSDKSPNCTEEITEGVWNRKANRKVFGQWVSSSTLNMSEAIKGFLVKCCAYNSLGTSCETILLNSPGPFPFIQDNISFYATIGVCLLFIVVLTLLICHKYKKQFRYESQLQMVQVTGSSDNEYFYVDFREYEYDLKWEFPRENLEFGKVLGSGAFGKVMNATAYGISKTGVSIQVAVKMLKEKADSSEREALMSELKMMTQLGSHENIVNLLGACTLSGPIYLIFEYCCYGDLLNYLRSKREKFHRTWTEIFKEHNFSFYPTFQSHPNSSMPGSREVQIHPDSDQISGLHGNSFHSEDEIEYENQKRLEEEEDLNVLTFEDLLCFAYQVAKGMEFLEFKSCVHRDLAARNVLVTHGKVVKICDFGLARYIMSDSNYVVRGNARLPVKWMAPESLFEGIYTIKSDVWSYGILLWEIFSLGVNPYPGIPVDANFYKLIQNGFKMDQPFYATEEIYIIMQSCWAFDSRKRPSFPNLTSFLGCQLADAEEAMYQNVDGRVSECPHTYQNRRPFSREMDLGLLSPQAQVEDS

[16] = molecular target: Vascular endothelial growth factor receptor 3 (Homo sapiens) (UniProt P35916); details: at 0.1 µM
Vascular endothelial growth factor receptor 3 (Homo sapiens), sequence (P35916 whole entry): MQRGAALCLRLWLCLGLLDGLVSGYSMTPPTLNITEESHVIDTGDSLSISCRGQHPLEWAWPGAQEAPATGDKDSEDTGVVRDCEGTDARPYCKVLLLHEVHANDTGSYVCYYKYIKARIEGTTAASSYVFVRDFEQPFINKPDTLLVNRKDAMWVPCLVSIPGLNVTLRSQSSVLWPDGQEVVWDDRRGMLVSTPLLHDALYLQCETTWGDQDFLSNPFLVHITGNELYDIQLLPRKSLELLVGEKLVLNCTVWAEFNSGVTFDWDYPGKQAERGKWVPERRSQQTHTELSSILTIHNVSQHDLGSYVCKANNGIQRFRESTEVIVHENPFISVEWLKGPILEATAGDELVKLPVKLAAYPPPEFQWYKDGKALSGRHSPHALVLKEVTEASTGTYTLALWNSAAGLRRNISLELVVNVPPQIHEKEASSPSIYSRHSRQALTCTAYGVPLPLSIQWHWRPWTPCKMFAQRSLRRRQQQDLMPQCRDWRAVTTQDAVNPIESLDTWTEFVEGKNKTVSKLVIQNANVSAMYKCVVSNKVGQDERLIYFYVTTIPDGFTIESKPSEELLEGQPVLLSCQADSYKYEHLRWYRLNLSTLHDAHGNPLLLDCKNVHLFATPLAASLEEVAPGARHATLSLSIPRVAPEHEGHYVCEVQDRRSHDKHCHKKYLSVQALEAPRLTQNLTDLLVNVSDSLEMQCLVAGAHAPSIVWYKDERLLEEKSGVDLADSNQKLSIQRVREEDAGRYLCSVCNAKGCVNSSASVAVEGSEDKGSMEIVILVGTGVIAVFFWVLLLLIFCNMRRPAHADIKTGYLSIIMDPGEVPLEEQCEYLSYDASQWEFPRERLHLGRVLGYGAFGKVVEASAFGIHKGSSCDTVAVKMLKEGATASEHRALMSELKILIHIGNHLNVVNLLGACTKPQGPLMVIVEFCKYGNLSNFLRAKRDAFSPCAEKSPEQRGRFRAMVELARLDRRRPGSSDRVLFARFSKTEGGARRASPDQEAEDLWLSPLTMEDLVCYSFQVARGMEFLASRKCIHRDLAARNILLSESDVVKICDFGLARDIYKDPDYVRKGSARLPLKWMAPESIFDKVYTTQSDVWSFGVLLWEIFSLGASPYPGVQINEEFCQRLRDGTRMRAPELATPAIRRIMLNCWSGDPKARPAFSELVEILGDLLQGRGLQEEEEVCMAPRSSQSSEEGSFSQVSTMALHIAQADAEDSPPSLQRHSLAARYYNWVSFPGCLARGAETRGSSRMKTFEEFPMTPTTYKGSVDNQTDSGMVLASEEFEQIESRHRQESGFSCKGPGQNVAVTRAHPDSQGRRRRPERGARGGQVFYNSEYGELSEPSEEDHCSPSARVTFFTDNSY

[17] = molecular target: Vascular endothelial growth factor receptor 3 (Homo sapiens) (UniProt P35916); details: at 1 µM
[18] = molecular target: Macrophage colony-stimulating factor 1 receptor (Homo sapiens) (UniProt P07333); details: at 0.1 µM
Macrophage colony-stimulating factor 1 receptor (Homo sapiens), sequence (P07333 whole entry): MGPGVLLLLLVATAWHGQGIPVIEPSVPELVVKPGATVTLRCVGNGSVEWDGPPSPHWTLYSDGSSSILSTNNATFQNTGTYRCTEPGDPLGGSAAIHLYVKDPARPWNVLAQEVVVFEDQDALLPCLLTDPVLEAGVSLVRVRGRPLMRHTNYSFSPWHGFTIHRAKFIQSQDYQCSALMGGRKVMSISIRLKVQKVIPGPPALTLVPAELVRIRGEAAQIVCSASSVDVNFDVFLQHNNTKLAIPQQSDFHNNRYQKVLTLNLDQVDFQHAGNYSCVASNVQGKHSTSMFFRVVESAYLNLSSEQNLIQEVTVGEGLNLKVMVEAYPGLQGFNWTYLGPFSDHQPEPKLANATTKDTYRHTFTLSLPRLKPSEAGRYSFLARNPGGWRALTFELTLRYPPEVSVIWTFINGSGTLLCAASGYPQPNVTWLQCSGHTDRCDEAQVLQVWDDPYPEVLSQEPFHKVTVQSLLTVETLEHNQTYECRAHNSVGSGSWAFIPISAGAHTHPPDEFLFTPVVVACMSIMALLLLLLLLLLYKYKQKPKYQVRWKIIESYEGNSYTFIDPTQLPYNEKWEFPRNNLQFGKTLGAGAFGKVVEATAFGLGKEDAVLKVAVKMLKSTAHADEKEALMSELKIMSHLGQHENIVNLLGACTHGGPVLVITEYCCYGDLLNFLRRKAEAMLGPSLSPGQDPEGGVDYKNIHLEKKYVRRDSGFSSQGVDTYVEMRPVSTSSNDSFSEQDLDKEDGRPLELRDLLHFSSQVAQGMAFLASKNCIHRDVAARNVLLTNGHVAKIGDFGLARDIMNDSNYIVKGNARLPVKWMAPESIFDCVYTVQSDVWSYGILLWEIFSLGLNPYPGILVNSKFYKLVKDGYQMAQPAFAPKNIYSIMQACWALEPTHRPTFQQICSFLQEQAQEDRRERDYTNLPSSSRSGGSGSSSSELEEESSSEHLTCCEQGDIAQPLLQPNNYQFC

[19] = molecular target: Macrophage colony-stimulating factor 1 receptor (Homo sapiens) (UniProt P07333); details: at 1 µM
[20] = molecular target: Tyrosine-protein kinase Fyn (Homo sapiens) (UniProt P06241); details: at 0.1 µM
Tyrosine-protein kinase Fyn (Homo sapiens), sequence (P06241 2-537 limits assumed): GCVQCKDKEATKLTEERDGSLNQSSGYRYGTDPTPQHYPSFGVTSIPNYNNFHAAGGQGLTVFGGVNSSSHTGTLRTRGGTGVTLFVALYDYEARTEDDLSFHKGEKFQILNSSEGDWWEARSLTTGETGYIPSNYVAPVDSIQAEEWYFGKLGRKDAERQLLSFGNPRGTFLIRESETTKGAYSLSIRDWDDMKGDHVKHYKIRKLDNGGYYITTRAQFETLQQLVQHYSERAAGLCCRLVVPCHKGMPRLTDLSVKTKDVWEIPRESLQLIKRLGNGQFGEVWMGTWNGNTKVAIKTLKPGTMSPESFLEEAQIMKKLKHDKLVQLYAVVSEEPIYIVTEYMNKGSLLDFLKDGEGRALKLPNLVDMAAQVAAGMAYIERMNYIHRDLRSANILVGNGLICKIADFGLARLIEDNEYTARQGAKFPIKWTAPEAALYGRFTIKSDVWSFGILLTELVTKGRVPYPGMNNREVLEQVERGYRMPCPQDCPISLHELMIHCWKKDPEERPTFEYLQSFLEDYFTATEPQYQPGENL

Structure (SMILES)	inhibition [1]	inhibition [2]	inhibition [3]	inhibition [4]	inhibition [5]	inhibition [6]	inhibition [7]	inhibition [8]	inhibition [9]	inhibition [10]	inhibition [11]	inhibition [12]	inhibition [13]	inhibition [14]	inhibition [15]	inhibition [16]	inhibition [17]	inhibition [18]	inhibition [19]	inhibition [20]
Fc1ccc(-c2cc(-c3c[nH]nc3-c3ccccn3)ccn2)cc1	7.34%	2.81%	0.44%	4.38%	3.61%	4.06%	7.77%	6.08%	4.43%	7.41%	12.6%	3.3%	3.1%	11.3%	0.71%	-1.38%	1.05%	0.08%	3.27%	3.45%
O=C(Nc1n[nH]c2cc(-c3ccc(F)cc3)ccc12)C1CC1	3.59%	2.65%	1.94%	4.38%	4.67%	0.6%	2.6%	5.51%	3%	8.59%	6.43%	2.87%	1.93%	6.08%	1.98%	1.27%	1.78%	1.64%	1.6%	2.62%
COc1cc2ncn(-c3cc(OCc4ccccc4C(F)(F)F)c(C(=O)N(C)C)s3)c2cc1OC	2.1%	0.82%	4.81%	0.75%	2.7%	1.08%	-2.22%	2.1%	0.24%	0.62%	3.25%	3.97%	3.34%	4.69%	1.1%	0.79%	15.2%	4.5%	3.31%	1.31%
